Here are results for 26 compounds from PubChem BioAssay.

The experiment in a line: probe aLefty1 binding on compound microarray – biochemical, small-molecule microarray, 635/667 nm fluorescence, primary screen (AID 1153).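 Note: score merges spot fluorescence with signal-to-noise ratio from the scanned slide images.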 The note with it: higher = more signal.
As for `Cc1ccccc1C(O)C1C=CC2C(=O)N(c3ccccc3)C(=O)C2N1Nc1ccccc1F` (stereo unspecified), the composite z-score was 0.649. Regarding `COC(=O)[C@@]1(CCS(=O)(=O)c2ccccc2)N=C(c2ccc(OCCCO)cc2)O[C@H]1c1ccccc1N=[N+]=[N-]`, the composite z-score is -0.0559. `C=C(CCCC)C(=O)CC[C@H](OC(=O)c1cccnc1)c1ccc(CO)o1` had a composite z-score of 0.3. Consider `COCCOC(=O)N1C(=O)[C@@]2(c3cc(C#CC4(O)CCCCCC4)ccc31)[C@H](c1ccc(OCCO)cc1)N1[C@H](c3ccccc3)[C@H](c3ccccc3)OC(=O)[C@H]1[C@@H]2C(N)=O`, for which the composite z-score stood at 0.223.

Take `CN(C)C(=O)[C@]1(Cc2ccccc2)N=C(c2ccc(OCCCO)cc2)O[C@@H]1c1ccccc1`: the composite z-score was -0.13. For `COc1ccc(C#Cc2ccc3c(c2)[C@]2(C(=O)N3)[C@H](C(=O)Nc3nc4ccccc4s3)[C@H]3C(=O)O[C@H](c4ccccc4)[C@H](c4ccccc4)N3[C@@H]2c2ccc(OCCO)cc2)cc1`, the composite z-score is -0.0186.

The compound `CCOC(=O)C[C@H]1[C@H](OC(=O)c2ccc(C(=O)c3ccccc3)cc2)[C@@H](NC(=O)c2ccc3ccccc3c2)c2cc(OCCCO)ccc2N1C(=O)c1ccc2ccccc2n1` came in with a composite z-score of 0.23. As for `CN(C)CCCCNC(=O)[C@H]1C[C@H]2C(=O)N[C@@H](Cc3ccccc3)C(=O)N2[C@H]1c1cccc(OCCO)c1`, the composite z-score turned out to be 0.0751. `C=C(CC1([C@@H](NP(=O)(c2ccccc2)c2ccccc2)[C@H]2C[C@@H]2CCN(C(=O)OCC)S(=O)(=O)c2ccc(C)cc2)CC1)c1ccccc1`: the composite z-score was found to be 0.723. In the case of `C=C(CCCC)/C(=C/C[C@H](OC(C)=O)c1cccc(OCCO)c1)c1cc(C(=O)OC)ccc1OC` it was -0.007; in that of `C=CCNC(=O)[C@H]1[C@@H]2C(=O)O[C@@H](c3ccccc3)[C@@H](c3ccccc3)N2[C@@H](c2ccccc2OCCO)[C@]12C(=O)N(C(=O)OCCOC)c1ccccc12`, 0.162. For the compound `O=C1OCCC/C=C\[C@H]2OC34C=CCN(Cc5ccccc5)C(=O)[C@H]3N(CCCCCO)C(=O)[C@@H]4C12` (stereo partly specified), the composite z-score is -0.094. Take `CC(C)(C)OC(=O)CC[C@]1(C(=O)N2CCOCC2)N=C(c2ccc(OCCCO)cc2)O[C@H]1c1ccccc1CN=[N+]=[N-]`: the composite z-score worked out at 0.705. In turn, `CCCC=C(CCC)[C@@H](NC(=O)c1ccco1)c1ccc(C(=O)OC)cc1` came in with a composite z-score of 0.48. The figure for `COC(=O)c1c(CC[C@@H](CO)NC(=O)N[C@@H](Cc2ccccc2)Cn2cc(-c3cncn3C)nn2)oc(C(C)=O)c1C(=O)OC` is -0.147; for `COC(=O)[C@@]1(Cc2ccc(OC)cc2)[C@H]2c3cc(C(=O)N(C)C)n(Cc4ccsc4Br)c3C[C@H]2CN1C(=O)c1ccccc1` it is 0.456. The figure for `C=CCC(OC(C)=O)[C@@H]1[C@@H](N(Cc2ccc(-c3ccccc3)cc2)C(=O)c2ccc(-c3ccccc3)cc2)c2cc(OCCCO)ccc2N1C(=O)c1ccc2ccccc2n1` (stereo partly specified) is 0.026; for `O=C1c2ccccc2[C@](Cc2ccccc2I)(C(=O)O)[C@H](c2ccc(CO)cc2)N1Cc1ccccc1` it is 0.223. Turning to `COCC(=C=CC[C@@H](O)c1cccc(OCCO)c1)C[C@@H](O)COCc1ccccc1`, the composite z-score worked out at 1.24. `C[N+](C)(C)CCCCCCNC(=O)[C@@H]1C[C@@H]2C(=O)N[C@@H](Cc3ccccc3)C(=O)N2[C@@H]1c1ccc(O)cc1` gave a composite z-score of 0.286. The figure for `COCCOC(=O)N1C(=O)[C@@]2(c3ccccc31)[C@H](c1ccc(OCCO)cc1)N1[C@H](c3ccccc3)[C@H](c3ccccc3)OC(=O)[C@H]1[C@@H]2C(=O)N1CCN(c2ncccn2)CC1` is 0.547; for `COCCOC(=O)N1C(=O)[C@@]2(c3cc(C#CCCO)ccc31)[C@H](c1ccccc1OCCO)N1[C@H](c3ccccc3)[C@H](c3ccccc3)OC(=O)[C@H]1[C@@H]2C(=O)N1CCc2cc(OC)c(OC)cc2C1` it is 0.265; for `C=CCC(OC(C)=O)[C@@H]1[C@@H](N(Cc2cc3ccccc3o2)C(=O)Cc2ccc(OC)cc2)c2cc(OCCCO)ccc2N1C(=O)Cc1ccc(OC)cc1` (stereo partly specified) it is 0.0091.

Turning to `CC(C)C[C@H]1NC(=O)[C@@]23C(=O)N[C@@H](Cc4ccccc4)C2[C@H](C)[C@@]2(C)O[C@H]2C3/C=C/C/C=C\CNC(=O)[C@@H]2CCCN2C1=O` (stereo partly specified), the composite z-score was -0.0544. Take `COCCOC(=O)N1C(=O)[C@@]2(c3cc(C#CCC(C(=O)OC)C(=O)OC)ccc31)[C@H](c1ccc(OCCO)cc1)N1[C@H](c3ccccc3)[C@H](c3ccccc3)OC(=O)[C@H]1[C@@H]2C(=O)N1CCCCCCC1`: the composite z-score came out at 2.81. `COCC(=C=CC[C@@H](O)c1ccc(OCCO)cc1)C[C@@H](O)COCc1ccccc1` yielded a composite z-score of 0.0299.
